Data on eight molecules can be found in PubChem BioAssay (NCI).

What all share (assay): NCI-60 one-dose screen, 48 h (100 = growth as untreated, 0 = no growth, -100 = all killed)
Details in all cases: 10 µM unless noted

Assay [1] deals with NCI-H23 lung.
In assay [2] the test system is NCI-H226 lung.
The subject of assay [3] is NCI-H322M lung.
For assay [4], the system named is HOP-62 NSCLC.
The test system of assay [5] is NCI-H460 lung.
Assay [6] has as its system HOP-92 NSCLC.
Assay [7] has as its system NCI-H522 lung.
The subject of assay [8] is A549/ATCC NSCLC.
For assay [9], the system named is 786-0 renal.
In assay [10] the test system is COLO 205 colon.
Assay [11] deals with DU-145 prostate.
Assay [12] relates to K-562 leukemia.
Assay [13] deals with MALME-3M melanoma.
Assay [14] relates to MDA-MB-231 breast.
For assay [15], the system named is RXF 393 renal.
Assay [16] concerns SF-268 CNS.
Assay [17] deals with SF-295 CNS.
Assay [18] concerns SF-539 CNS.
In assay [19] the test system is UACC-257 melanoma.
In assay [20] the test system is M14 melanoma.

Compounds without any hit were thinned out: in the full panel of roughly 83,000, 20% have a hit.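 The endpoint reported here, percent growth, reads 100 for growth as untreated, 0 for no net growth and -100 for all cells dead.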 Values without a mark were called inactive. Active and inactive are the calls of the source. Rule for the calls: active = growth percent below 10; inactive = the rest.

`COc1ccc2c(c1)c(-c1noc(C(=O)c3cn(C)c4ncc(Br)cc34)n1)cn2C`: the growth in [1] is 30.1%; in assay [2], 26.6%; in [3], 92.9%; in assay [4] it was 53.1%; in assay [5] it was 76.7%; in [6], 7.92% (active). The growth is 67.9% in assay [7]; 28.1% in assay [8]; 59% in assay [9]; 68.4% in assay [10]; 50.4% in [11]; 71% in assay [12]. Besides, the growth in [13] is 28.1%; in assay [14] it was 25.4%; in [15] it was 27.9%; in assay [16], 62.8%; in assay [17], 89%; in [18], 25.7%. Moreover, the values for the growth in assay [19] and in assay [20] were 92.8% and 91.3%, respectively.

`COc1ccc(/C=C2\N=C(Nc3ccccc3)N(NC(=O)c3ccccn3)C2=O)cc1`: the growth in assay [1] is 101%; in assay [2], 98.1%; in assay [3] it was 106%; in [4], 107%; in assay [5], 99.7%; in [6], 95.8%. For the same molecule, the growth was 90% in assay [7]; 99.1% in [8]; 96.4% in [9]; 115% in assay [10]; 109% in assay [11]; 81.1% in [12]. Moreover, the growth in [13] is 105%; in [14], 94.6%; in assay [15], 95.8%; in assay [16], 101%; in [17], 98.2%; in assay [18] it was 98.3%. Besides, the growth in assay [19] was 108%; in [20], 101%.

On to `COc1cc2c(cc1OCCCN1CCN(CCCOc3cc4c(cc3OC)C(=O)N3C[C@H](F)C[C@H]3C=N4)CC1)N=C[C@@H]1C[C@@H](F)CN1C2=O`, for which the growth in [1] was 10.5%; in assay [2], 17.2%; in [3] it was -23.6% (active); in assay [4], 27.6%; in [5], 1.24% (active); in assay [6], -6.06% (active). Moreover, the growth in [7] was -48.8% (active); in [8], 6.52% (active); in assay [9], 12.4%; in [10] it was -47.1% (active); in assay [11], -19.9% (active); in assay [12], 2.13% (active). Besides, the growth in assay [13] is -75.7% (active); in assay [14] it was 18.8%; in [15], -52.1% (active); in assay [16], 9.5% (active); in assay [17] it was 13.8%; in [18], -68.4% (active). Further, the results for the growth in assay [19] and in [20] were 20.8% and -7.96% (active), respectively.

For the molecule `Cc1ccc(S(=O)(=O)n2cc(C(=O)C(=O)N3CCCCC3)c3ccccc32)cc1`, the growth in [1] is 55.1%; in [2], 87.5%; in assay [3], 92.9%; in [4], 80.3%; in assay [5] it was 91.9%; in assay [6] it was -0.0596% (active). Also, the growth in [7] is 70.2%; in assay [8] it was 120%; in assay [9], 88.7%; in assay [10] it was 109%; in [11], 97.1%; in assay [12] it was 69.9%. The growth in assay [13] is 84.8%; in [14] it was 75.2%; in assay [15], 113%; in [16], 78%; in assay [17], 60.4%; in [18], 90.6%. Moreover, the growth was 101% in assay [19] and 89.4% in assay [20].

With `CC(C)OC(=O)Nc1cc(F)c(F)cc1F`, the growth in assay [1] is 99%; in assay [2] it was 98%; in [3], 96.3%; in [4], 99.8%; in [5], 104%; in [6] it was 102%. The growth in assay [7] was 97.8%; in assay [8], 97.8%; in assay [9], 107%; in assay [10] it was 113%; in [11] it was 110%; in [12], 111%. Moreover, the growth in [13] is 89.9%; in assay [14], 103%; in assay [15], 104%; in [16], 101%; in assay [17] it was 102%; in assay [18] it was 96.2%. Besides, the growth in [19] is 94.8%; in [20], 93.7%.

With `CCNC(=O)N1CCc2c(Cl)c3c(c(OC)c2[C@@H]1[C@H]1OCc2c1ccc(OC)c2OC)OCCO3`, the growth in assay [1] is 32.6%; in [2], 60.1%; in assay [3], 30.1%; in assay [4] it was 35.3%; in assay [5], 9.88% (active); in assay [6], 44.5%. In addition, the growth in [7] was 11.6%; in assay [8], 35.2%; in assay [9] it was 26.9%; in [10], -11% (active); in assay [11], 10.9%; in assay [12] it was 10.4%. In addition, the growth was 29.6% in assay [13]; 43.2% in assay [14]; -39.8% (active) in assay [15]; 45.3% in assay [16]; 8.12% (active) in assay [17]; -41.3% (active) in [18]. For the same molecule, the growth in assay [19] is 55.3%; in [20], 1.38% (active).

Take `O=c1[nH]cnc2c1ccn2C1OC(CO)C(O)C1O` (stereo not given): the growth was 81.4% in [1]; 75.1% in assay [2]; 64.6% in [3]; 76.5% in assay [4]; 49.4% in assay [5]; 8.49% (active) in [6]. The growth was 61% in [7]; 84.4% in assay [8]; 58.9% in assay [9]; 66.8% in assay [10]; 18.4% in assay [11]; 65.4% in assay [12]. Also, the growth was 81.3% in assay [13]; 45.3% in [14]; 43.1% in assay [15]; 76% in assay [16]; 69.2% in [17]; 80.4% in assay [18]. For the same molecule, the growth in assay [19] was 86.2%; in [20], 55.9%.

`C[C@@H]1C[C@H]2C(=O)O[C@@H](C)[C@H](NC(=O)[C@H](Cc3cc(F)cc(F)c3)NC(=O)Nc3ccc(Cl)cc3F)C(=O)N3C[C@H](O)C[C@H]3C(=O)N3CCN(C)C[C@H]3C(=O)N[C@@H](C)C(=O)N2C1`: the growth was 36.2% in [1]; 52.6% in assay [2]; 72.8% in assay [3]; 47.8% in assay [4]; 36% in assay [5]; 37.8% in assay [6]. Further, the growth in [7] was 26.7%; in assay [8], 53.6%; in assay [9], 74.1%; in [10], 12%; in [11], 41.3%; in assay [12], 27.7%. For the same molecule, the growth in assay [13] was 45.4%; in assay [14] it was 27.9%; in assay [15], 88.1%; in assay [16], 29.1%; in assay [17], 38.9%; in assay [18], 51.3%. Further, the growth in [19] is 19.8%; in assay [20], 72.9%.
